# Measured values reported in the supplement of paper PMC6555819.
# How the values were obtained:
# Test in all cases: PBM binding z-score (relative to random genomic background probes); higher = stronger binding; sequences stand for … in GC…GCGATTGACAGCGTAGAATGAAGG
# [1] = tested on: PPARg:RXRa DBDmut IVT, anti-RXR (DBD mutation: RXRa K156A/R161A, NR concentration 270 nM, RXRa partner concentration 90 nM)
# How it was run: (§1)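 Scanned fluorescence from custom Agilent 4×180K protein-binding microarrays was regression-normalized. Binding z-scores use random background probes as reference. Ligand-free nuclear receptor dimers were incubated on the arrays for 1 h and detected with antibodies against each partner (one per run).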
# [2] = tested on: PPARg:RXRa IVT, anti-PPARg (NR concentration 270 nM, RXRa partner concentration 90 nM)
# How it was run: as §1
# [3] = tested on: PPARg DBDmut:RXRa IVT, anti-PPARg (DBD mutation: PPARg1 K132A/R137A, NR concentration 270 nM, RXRa partner concentration 90 nM)
# How it was run: as §1
# [4] = tested on: PPARg DBDmut IVT, anti-PPARg (DBD mutation: PPARg1 K132A/R137A, NR concentration 270 nM)
# How it was run: as §1
# [5] = tested on: PPARg homodimer (NR concentration 180 nM)
# How it was run: as §1
# [6] = tested on: PXR:RXRa (NR concentration 270 nM, RXRa partner concentration 90 nM)
# How it was run: as §1
# [7] = tested on: PXR homodimer (NR concentration 270 nM)
# How it was run: as §1
# [8] = tested on: RARa:RXR (NR concentration 270 nM, RXRa partner concentration 90 nM)
# How it was run: as §1
# [9] = tested on: RARa homodimer (NR concentration 270 nM)
# How it was run: as §1
# [10] = tested on: RARb:RXRa (NR concentration 270 nM, RXRa partner concentration 90 nM)
# How it was run: as §1
Sequence,PBM binding z-score [1],PBM binding z-score [2],PBM binding z-score [3],PBM binding z-score [4],PBM binding z-score [5],PBM binding z-score [6],PBM binding z-score [7],PBM binding z-score [8],PBM binding z-score [9],PBM binding z-score [10]
CCAGACAGGTGAGAAGGTATCTCAGCCTCGATTA,0.865,0.119,-1.02,-0.0601,0.414,-0.407,0.0596,0.185,0.147,0.303
TCGAGTAGGTTACCAATGGGGCATTGAGCTTTCT,3.4,2.69,-0.293,-0.233,-0.0976,0.039,-0.707,0.00376,-0.988,0.917
TCGAGTAGGTTACCAATGAGGCATTCAGCTTTCT,3.32,2.35,0.0818,-0.605,-0.815,-0.0047,-0.892,0.302,-1.06,0.723
CAAACTAGGTCCCAGAGGTCAAAGTCCGTGCGTA,4.19,4.68,1.03,0.477,2.64,5.55,2.66,5.68,1.33,3.8
TCTAGTTTGTCACGGAGGTCACACACGACGGGTA,1.88,3.07,0.895,1.64,2.96,4.44,1.91,4.55,1.86,3.54
CCTTACGGGTCACGAGGTTATAGCACGACGAGCG,3.98,5.69,1.85,0.701,2.37,4.46,0.418,5.47,0.688,4.62
TCTATTAGTTGATTAGGGCAACAGAAACAGCGGA,2.04,1.59,1.69,1.06,1.02,0.573,0.374,0.636,1.08,0.82
TCGAGTAGGTTAGGGGCATTTAGAATGGCGTCGA,2.14,1.43,-0.441,-0.569,0.734,0.534,0.61,0.611,0.362,0.962
CGTCCAAGGTCAGAGAAGTCAGTGAATGCCGAGT,2.46,2.18,-0.292,-0.903,1.38,2.55,0.728,2.86,0.262,4.68
TCAGACAGGTGAAGGTAACCCAGGTACGCAGTCG,2.61,2.16,0.501,-0.304,0.633,0.747,0.22,0.961,0.035,1.44
CCTTACGGCTCAAGGTTATAGCACGGGTGGTACG,-0.441,-0.312,-1.23,-0.222,0.358,0.204,0.404,0.389,0.282,0.562
GCTAGCAGGCCATTTGGGTCACTCAATGACGGGC,1.95,2.3,-1.31,-1.12,-0.589,0.628,0.0652,0.69,-0.931,1.63
TCGAGTCGGTTAGGGGCATTCAGAATGGCGTCGA,0.464,-0.15,-1.37,-1.74,-0.435,0.545,-0.165,0.325,-1.4,0.501
TATACAGGGTCAAAGGCAAGAGTACGAATGTCGA,2.4,4.77,3.32,1.87,2.27,3.86,1.15,5.3,1.42,4.43
ACAGACAGGTGATTAAGGTAACTCAGGCTATCAT,0.239,0.557,0.291,-0.545,0.126,0.164,0.294,1.23,0.587,0.35
CCAGAGAGGTGAGAAGGTAACTCAGCCTCGATTA,2.21,1.69,-0.147,-0.518,0.918,0.339,0.0728,1.04,-0.0942,1.57
TCATAAAGGTAAATGCTAGGTGAAAGTCCGATCT,3.32,1.59,0.692,0.518,1.01,0.647,0.218,1.36,0.932,1.04
ACTTACGGGGCAACGAGGTTATAGCACGCGTATA,2.66,2.16,0.904,0.257,0.811,1.62,0.644,1.73,0.365,1.63
GCTAGCAGGCCACTTGGGTCACTCAATGACGGGC,1.43,1.32,-1.04,-0.967,-0.431,0.269,-0.237,0.575,-0.207,1.34
TCTTGTAGATCCGCAGGTTAAGAAAGCTGGCCAA,1.29,-0.0295,0.383,-0.621,-0.223,0.161,-1.09,0.597,-0.725,0.136
TCTCGGAGGACACGAAGGCCAGAGCTTTCCAGAG,1.5,0.0169,-0.633,-1.61,-0.704,-0.278,-0.919,-0.235,-1.31,1.82
ACTATTAGTTGAGACGCGGGCAACCGATAGGTTG,-0.288,-0.175,0.481,0.188,-0.291,-0.299,-0.208,-0.588,-0.0314,0.15
CTCGAAAGGCCGTGCTCAGGTGAGTATACCAAAC,-0.523,-0.175,-0.959,-0.325,-1.11,-0.568,-0.631,-0.118,-0.796,1.05
TGAATGAGGTTAAAGACCAGGGAACGTGGCGTCG,1.75,2.7,1.19,0.401,0.683,1.08,-0.0383,2.17,0.0679,1.84
CCTAGTTGCTCAAGGTCACACACGCTATAGGTAC,1.51,2.33,0.625,0.725,3.56,4.21,2.68,4.4,2.45,3.97

Sequence,PBM binding z-score [1],PBM binding z-score [2],PBM binding z-score [3],PBM binding z-score [4],PBM binding z-score [5],PBM binding z-score [6],PBM binding z-score [7],PBM binding z-score [8],PBM binding z-score [9],PBM binding z-score [10]
GCGACTGGGTCATCAGCAGGTTACCATAACTTAA,5.38,5.94,0.513,-0.691,1.31,2.22,-0.585,3.39,-0.469,3.23
GCTATTAGTTGAAAGGGCATCCGAATGATTCTCG,0.6,0.576,0.336,0.482,1.17,0.67,0.374,1.21,0.477,1.65
TCTGCAAGGTCAGTTGGTCAGCTAACGAGCTGCC,1.67,2.69,0.998,1.09,1.99,2.09,-0.237,2.67,-0.428,4.43
CAGCCTGGGTCAGGGCCAGTATAGGAGGAACGTT,-0.161,1.32,-1.28,-1.68,0.728,0.109,-0.685,0.59,-0.125,2.83
TCATATAGGTAATTGCTAGGTGAAAGTCCGATCT,4.13,2.91,0.632,1.27,0.408,0.515,0.224,0.757,0.784,0.345
CAAACTAAGTCAAAGGTCAAAGTCGAGCCAACCA,3.49,6.79,1.69,2.86,5.3,6.14,2.15,7.85,3.31,4.95
TCATATAGGTATATGCTAGGTGAAAGTCCGATCT,2.4,1.07,0.908,1.63,0.436,0.612,0.215,0.893,0.379,0.145
TAGCCAAGGTCATTGGGCCAGTATAGTACGCATC,2.26,4.14,1,0.266,2.22,4.33,1.15,4.03,0.395,5.01
CCAGACACGTGAGAAGGTAACTCAGCCTCGATTA,-0.227,-0.531,-0.51,-0.51,0.168,-0.212,0.145,-0.206,0.356,-0.318
ATCTATAGGTAAAGATAGTTCAGTGAATGCAAAT,1.2,1.29,0.937,1.26,0.82,1.65,0.751,0.916,0.797,0.78
CCTTACGGGTCACTCCAGGTTATAGCGTCGGAGT,2.49,3.79,0.79,-0.822,2.29,5.1,0.516,4.18,0.581,3.74
ACTTACGGGTCAACGAGGTAATAGCACGCGTATA,3.55,4.22,1.27,1.43,2.86,3.81,0.484,4.62,0.585,4.15
CGTCCAAGGTCATAGGAGGGCAGTGAAGACAGAT,3.1,3.89,1.14,0.568,2.4,6.12,1.56,4.4,0.613,5.06
ACAGCCAGGTGATGAAGGTAACTCAGGCTATCAT,0.0691,0.392,-0.315,-0.803,-0.425,-0.407,-0.502,0.0022,-0.504,-0.00483
ATCTCTAGGTAACAAGTTCAGTAAAAGAGAGGAC,3.06,3.22,1.24,1.1,1.34,1.67,1.66,1.57,1.54,1.78
CCTCCTGGGCCAAAGGTCATTGATTCCAATGCTC,1.03,4.67,-0.712,-0.452,3.43,5.26,1.79,5.99,0.948,4.3
ATCAAAAGGTCGACGAGGTGAGTATACACCGTTT,0.837,2.54,1.44,1.18,2.16,3.22,0.528,3.88,1.22,4
AGACCGAGGGCAATGAGTTGATAGCACGGGTGGC,0.184,0.251,-0.826,-1.67,-1.05,1.23,5.21,-0.109,-0.589,1.79
AGAATGAGGTTATTAAGATCAGTGAATTGCGGTC,3.14,2.61,0.948,0.175,1.22,1.37,0.788,1.35,0.44,1.31
CTCGAAAGGTCGTGCCCAGGTGAGTATACCAAAC,0.771,1.91,0.249,0.285,2.38,3.17,0.0798,4.63,0.0863,3.91
GCATATAGGTAATACAAGGTGAAAGTGCGATTGT,3.95,3.56,1.03,1.01,0.954,0.734,0.452,1.35,0.831,0.52
TAGCCTAGGTAATTGGGCCAGTATAGTACGCATC,1.83,2.8,0.0704,-0.276,-0.531,-0.502,-0.469,-0.743,-0.501,-0.455
CGAACTAGGTCAAGGACAGTGCATCTCCGCACGC,8.15,8.09,1.65,0.963,1.3,2.24,0.348,1.94,-0.145,3.97
CGAACTAGATCAAGGACAGTGAATCTCCGCACGC,1.97,0.649,-0.11,-0.153,0.0368,-0.495,-0.0304,-0.24,0.262,0.0814
